What was measured:
Conditions in all cases: concentration: 1 μM, replicates: in singlicate; n = 1
CHEK2 = system: CHEK2
CIT = system: CIT
CLK1 = system: CLK1
CLK2 = system: CLK2
CLK3 = system: CLK3
CLK4 = system: CLK4
CSF1R-autoinhibited = system: CSF1R-autoinhibited
CSF1R = system: CSF1R
CSK = system: CSK
CSNK1A1L = system: CSNK1A1L
CSNK1A1 = system: CSNK1A1
CSNK1D = system: CSNK1D
CSNK1E = system: CSNK1E
CSNK1G1 = system: CSNK1G1
CSNK1G2 = system: CSNK1G2
CSNK1G3 = system: CSNK1G3
CSNK2A1 = system: CSNK2A1
CSNK2A2 = system: CSNK2A2
CTK = system: T1, CTK
T1 construct: gene MATK

DAPK1 = system: DAPK1
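Note: KINOMEscan kinase panel screen.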

Compound | %Inh (CHEK2) | %Inh (CIT) | %Inh (CLK1) | %Inh (CLK2) | %Inh (CLK3) | %Inh (CLK4) | %Inh (CSF1R-autoinhibited) | %Inh (CSF1R) | %Inh (CSK) | %Inh (CSNK1A1L) | %Inh (CSNK1A1) | %Inh (CSNK1D) | %Inh (CSNK1E) | %Inh (CSNK1G1) | %Inh (CSNK1G2) | %Inh (CSNK1G3) | %Inh (CSNK2A1) | %Inh (CSNK2A2) | %Inh (CTK) | %Inh (DAPK1)
Nc1ncnc2[nH]c(-c3ccccc3)nc12 [AH5015] | 0% | 9% | 67% | 57% | 0% | 71% | 7% | 13% | 0% | 1% | 0% | 21% | 14% | 11% | 0% | 9% | 29% | 100% | 5% | 4%
Cn1ccc2ncnc(Oc3ccc(NC(=O)Nc4ccccc4)cc3)c21 | 14% | 22% | 1% | 0% | 0% | 14% | 10% | 95.1% | 0% | 3% | 4% | 13% | 5% | 0% | 11% | 0% | 14% | 0% | 0% | 11%
O=c1cc(N2CCOCC2)nc2n(Cc3cccc(Cl)c3Cl)ccn12 [GSK2286295] | 0% | 5% | 64% | 14% | 13% | 51% | 0% | 25% | 0% | 6% | 27% | 26% | 41% | 10% | 0% | 41% | 2% | 5% | 0% | 8%
COc1ccccc1-c1ccc2c(NC(=O)C3CC3)n[nH]c2n1 [SB-711239] | 19% | 22% | 3% | 0% | 0% | 33% | 30% | 0% | 62% | 6% | 10% | 0% | 2% | 0% | 5% | 11% | 0% | 0% | 0% | 0%
COC(=O)c1c(-c2ccccc2)c2cc(C(=O)O)ccc2c(=O)n1Cc1ccccc1 | 13% | 2% | 0% | 13% | 0% | 0% | 0% | 50% | 8% | 0% | 0% | 7% | 0% | 0% | 0% | 0% | 0% | 0% | 0% | 0%
